This note sets out measurements from PubChem BioAssay (NCATS).

Inconclusive results are not listed. Calls of active or inactive are those of the source. Unless noted, calls come from the whole dose curve; as a rule, active = well fitted curve in the direction sought with a large enough effect; inconclusive = small, poorly fitted or top-dose-only effect, or another doubt; inactive = no such curve, though single readings can be large; an effect the other way counts as inactive or inconclusive.

Assay [1] concerns the target Nucleoprotein (Lymphocytic choriomeningitis virus (strain Armstrong)) (UniProt P09992). Kind of assay: qHTS for Inhibitors of the Functional Ribonucleoprotein Complex (vRNP) of Lymphocytic Choriomeningitis Arenaviruses (LCMV): LCMV Primary Screen - GLuc reporter signal (AID 1347086; calls by dose curve; note: series mostly up to about 57 µM; nearly all actives have a fitted effect of over 70% in size). (qHTS replaces the single test concentration by a dilution series.)
Assay [2] is described as follows: qHTS of pediatric cancer cell lines to identify multiple opportunities for drug repurposing: Primary screen for TC32 cells (AID 1347089). Note: nearly all actives have a fitted effect of over 60% in size. In outline: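 qHTS, TC32, 48 h drug treatment, CellTiter-Glo luminescence as a proxy for metabolically active cells; primary top concentration 46 µM (MIPE 11-pt, NPC 8-pt); confirmatory 11-pt.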
Assay [3] is described as follows: qHTS of pediatric cancer cell lines to identify multiple opportunities for drug repurposing: Primary screen for DAOY cells (AID 1347090). Note: series mostly up to about 46 µM; nearly all actives have a fitted effect of over 55% in size. In outline: (§1)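 Viability measured as metabolically active cells via CellTiter-Glo luminescence following 48 hours of compound exposure, 11-point dilutions in confirmatory testing. 500-1,000 cells/well plated 5 hours before dosing; controls were DMSO and 2.3 µM bortezomib.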

The nature of assay [4]: qHTS of pediatric cancer cell lines to identify multiple opportunities for drug repurposing: Primary screen for SJ-GBM2 cells (AID 1347091). In outline:
as §1

A short description of assay [5]: qHTS of pediatric cancer cell lines to identify multiple opportunities for drug repurposing: Primary screen for A673 cells (AID 1347092). Note: nearly all actives have a fitted effect of over 45% in size. Summed up:
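Luminescence from CellTiter-Glo, taken after 15 min at room temperature, served as the proxy for metabolically active cells following 48 h treatment. Both potency and efficacy were taken from curves fitted to the titration data.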

Assay [6] is described as follows: qHTS of pediatric cancer cell lines to identify multiple opportunities for drug repurposing: Primary screen for SK-N-MC cells (AID 1347093). Note: series mostly up to about 46 µM. Summed up: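 Metabolically active cells were quantified by ATP-dependent luminescence (CellTiter-Glo, 15 min at room temperature) following 48 h treatment. Cells had been plated at 500-1,000 per well and settled for 5 h beforehand.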

The nature of assay [7]: qHTS of pediatric cancer cell lines to identify multiple opportunities for drug repurposing: Primary screen for BT-37 cells (AID 1347094). Note: series mostly up to about 57 µM. Summed up:
(§2)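 500-1,000 cells/well; 5 h pre-incubation 37 °C/5% CO2; compound pinned; 48 h; CellTiter-Glo, 15 min RT; luminescence. MIPE 11-pt from 0.78 nM, NPC 8-pt from 0.59 nM final. Bortezomib 2.3 µM final as positive control.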

Assay [8] is described as follows: qHTS of pediatric cancer cell lines to identify multiple opportunities for drug repurposing: Primary screen for NB-EBc1 cells (AID 1347095). Summed up: as §2
Assay [9] is described as follows: qHTS of pediatric cancer cell lines to identify multiple opportunities for drug repurposing: Primary screen for U-2 OS cells (AID 1347096). Note: nearly all actives have a fitted effect of over 50% in size. In outline:
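Viability after 48 h compound treatment at 37C, 500-1,000 cells/well, read as ATP luminescence with CellTiter-Glo. Primary screens used 11-point (MIPE, 0.78 nM-46 µM) or 8-point (NPC, 0.59 nM-46 µM) final concentrations; follow-up screens used 11-point dilutions.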

A short description of assay [10]: qHTS of pediatric cancer cell lines to identify multiple opportunities for drug repurposing: Primary screen for Saos-2 cells (AID 1347097). Note: nearly all actives have a fitted effect of over 40% in size. Note: potency is the fitted concentration of half-maximal effect. In outline: as §2

Nucleoprotein (Lymphocytic choriomeningitis virus (strain Armstrong)), sequence (P09992 whole entry, looked up): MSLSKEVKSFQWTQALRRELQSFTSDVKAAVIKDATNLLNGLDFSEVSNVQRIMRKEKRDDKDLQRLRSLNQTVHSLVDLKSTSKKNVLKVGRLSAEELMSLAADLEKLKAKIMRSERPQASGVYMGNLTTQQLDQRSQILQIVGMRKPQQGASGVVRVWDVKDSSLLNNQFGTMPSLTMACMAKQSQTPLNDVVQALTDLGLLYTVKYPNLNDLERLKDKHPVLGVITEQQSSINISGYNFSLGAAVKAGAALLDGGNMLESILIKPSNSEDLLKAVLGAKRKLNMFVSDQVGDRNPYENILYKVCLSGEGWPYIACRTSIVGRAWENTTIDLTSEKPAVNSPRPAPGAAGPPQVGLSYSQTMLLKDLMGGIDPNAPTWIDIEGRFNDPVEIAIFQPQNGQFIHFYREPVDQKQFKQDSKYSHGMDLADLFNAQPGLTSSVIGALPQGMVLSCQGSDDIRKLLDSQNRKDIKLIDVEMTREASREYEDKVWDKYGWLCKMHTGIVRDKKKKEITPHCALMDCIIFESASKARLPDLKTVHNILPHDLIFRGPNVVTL

In the case of `CN(C)C(=O)Oc1cc(OC(=O)N(C)C)cc(C(O)CNC(C)(C)C)c1` (stereo not drawn), the Potency result in [1], in assay [2], in assay [3], in assay [4], in assay [5] and in assay [6] was “inactive” in each case. Further, the Potency entry in assay [7], in [8] and in assay [9] was “inactive” throughout.
With `NC(=O)OCCCc1ccccc1`, the Potency entry in [1], in [2], in [3], in assay [4], in assay [5] and in assay [6] was “inactive” in each case. For the same molecule, the Potency entry in [7], in assay [8], in [9] and in assay [10] was “inactive” in each case.
Turning to `CCOC(=O)NC(O)C(Cl)(Cl)Cl` (stereo not drawn), the Potency entry in assay [1], in [2], in assay [3], in [4], in assay [5] and in assay [6] was “inactive” in each case. Also, the Potency result in assay [7], in [8] and in assay [9] was “inactive” each time.
As to `CN(C)CCc1c[nH]c2ccccc12`, the Potency result in assay [1], in [2], in assay [3], in [4], in assay [5] and in assay [6] was “inactive” each time. Further, the Potency entry in assay [7], in [8], in [9] and in assay [10] was “inactive” in each case.
Consider `NCc1cccnc1`, for which the Potency entry in assay [1], in assay [2], in assay [3], in [4], in assay [5] and in assay [6] was “inactive” throughout. Besides, the Potency entry in assay [7], in assay [8], in assay [9] and in assay [10] was “inactive” each time.
In the case of `C[N+]1(CCC(C(N)=O)(c2ccccc2)c2ccccc2)CCCCC1`, the Potency result in assay [1], in assay [2], in [3], in assay [4], in [5] and in assay [6] was “inactive” in each case. Also, the Potency entry in assay [7], in assay [8], in assay [9] and in assay [10] was “inactive” in each case.
In the case of `O=C(CCCN1CCC(n2c(=O)[nH]c3ccccc32)CC1)c1ccc(F)cc1`, the Potency entry in assay [1], in assay [2], in assay [3], in assay [4], in [5] and in assay [6] was “inactive” throughout. In addition, the Potency result in assay [7], in assay [8], in assay [9] and in [10] was “inactive” each time.
With `CCCCC1C(=O)NC(=O)N(C2CCCCC2)C1=O` (stereo not drawn), the Potency entry in [1], in [2], in assay [3], in assay [4], in assay [5] and in [6] was “inactive” throughout. Besides, the Potency result in [7], in assay [8], in assay [9] and in assay [10] was “inactive” in each case.
For `O=C(N[C@H]1N=C(c2ccccc2F)c2cccc3c2N(CC3)C1=O)c1cc2ccccc2[nH]1`, the Potency entry in assay [1], in [2], in [3], in [4], in assay [5] and in assay [6] was “inactive” each time. Also, the Potency result in assay [7], in assay [8], in [9] and in assay [10] was “inactive” throughout.
Turning to `CCOC(=O)c1cncn1C(C)c1ccccc1` (stereo not drawn), the Potency result in [1], in [2], in [3], in assay [4], in assay [5] and in assay [6] was “inactive” in each case. For the same molecule, the Potency result in assay [7], in assay [8], in assay [9] and in assay [10] was “inactive” each time.
Turning to `COc1ccc2[nH]cc(CCN(C(C)C)C(C)C)c2c1`, the Potency result in [1], in assay [2], in assay [3], in [4], in assay [5] and in assay [6] was “inactive” each time. Also, the Potency result in assay [7], in assay [8], in [9] and in assay [10] was “inactive” throughout.
Regarding `CC(C)(O)C(Cl)(Cl)Cl`, the Potency entry in assay [1], in [2], in assay [3], in [4], in [5] and in assay [6] was “inactive” in each case. The Potency entry in assay [7], in [8], in [9] and in [10] was “inactive” in each case.
`OC(c1ccccc1)(c1ccccc1)C1CCNCC1`: the Potency result in [1], in [2], in assay [3], in assay [4], in [5] and in assay [6] was “inactive” each time. The Potency entry in [7], in assay [8], in assay [9] and in assay [10] was “inactive” throughout.
`CCCC(C)C1(CC)C(=O)N=C(S)NC1=O` (stereo not drawn): the Potency entry in assay [1], in assay [2], in assay [3], in [4], in assay [5] and in assay [6] was “inactive” in each case. The Potency result in assay [7], in assay [8], in assay [9] and in assay [10] was “inactive” in each case.
Turning to `NC(=O)CN1CCCC1=O`, the Potency result in assay [1], in assay [2], in [3], in assay [4], in [5] and in assay [6] was “inactive” in each case. The Potency result in assay [7], in assay [8], in assay [9] and in assay [10] was “inactive” throughout.
As for `CC(Cc1ccc2c(c1)OCO2)NO` (stereo not drawn), the Potency result in [1], in assay [2], in assay [3], in assay [4], in assay [5] and in assay [6] was “inactive” throughout. The Potency entry in [7], in [8], in assay [9] and in assay [10] was “inactive” each time.
Turning to `C[C@]12CC[C@H](O)CC1=CC[C@@H]1[C@@H]2CC[C@]2(C)C(=O)CC[C@@H]12`, the Potency entry in assay [1], in assay [2], in [3], in assay [4], in assay [5] and in [6] was “inactive” in each case. Further, the Potency result in [7], in assay [8], in [9] and in assay [10] was “inactive” in each case.
`CCc1ccc(C2CCNCC2)cc1`: the Potency result in [1], in [2], in assay [3], in [4], in assay [5] and in assay [6] was “inactive” throughout. The Potency result in [7], in assay [8], in [9] and in assay [10] was “inactive” throughout.
On to `ClCc1cccc(Cl)c1`, for which the Potency result in assay [1], in [2], in assay [3], in assay [4], in [5] and in assay [6] was “inactive” in each case. In addition, the Potency result in assay [7], in [8], in assay [9] and in assay [10] was “inactive” each time.
For `Cc1c(Cl)c(=O)oc2cc(OP(=O)(OCCCl)OCCCl)ccc12`, the Potency entry in assay [1], in [2], in [3], in [4], in [5] and in [6] was “inactive” throughout. The Potency entry in [7], in assay [8], in assay [9] and in assay [10] was “inactive” throughout.
Take `O=C1CN2CCOC2(c2ccccc2Cl)c2cc(Cl)ccc2N1` (stereo not drawn): the Potency result in [1], in assay [2], in assay [3], in assay [4], in assay [5] and in assay [6] was “inactive” each time. Besides, the Potency entry in assay [7], in [8], in assay [9] and in assay [10] was “inactive” each time.
Consider `CCN(CC)CCOC(=O)C(C)(c1ccccc1)c1ccccc1`, for which the Potency entry in assay [1], in assay [2], in assay [3], in assay [4], in [5] and in [6] was “inactive” each time. Besides, the Potency entry in assay [7], in assay [8], in [9] and in [10] was “inactive” each time.
Turning to `CC(CC(C(N)=O)(c1ccccc1)c1ccccc1)N(C)C` (stereo not drawn), the Potency entry in assay [1], in [2], in [3], in assay [4], in [5] and in assay [6] was “inactive” throughout. Moreover, the Potency entry in assay [7], in assay [8], in assay [9] and in assay [10] was “inactive” each time.
As for `Cc1cccc(Cc2cnc[nH]2)c1C`, the Potency result in assay [1], in [2], in [3], in assay [4], in [5] and in assay [6] was “inactive” in each case. Further, the Potency result in assay [7], in [8] and in assay [9] was “inactive” each time. In addition, the Potency in assay [10] was 29.9 µM (active).
For the molecule `CN1C[C@@H](NS(=O)(=O)N(C)C)C[C@@H]2c3cccc4c3c(cn4C)C[C@H]21`, the Potency entry in [1], in assay [2], in [3], in assay [4], in assay [5] and in [6] was “inactive” each time. For the same molecule, the Potency entry in [7], in [8], in assay [9] and in [10] was “inactive” throughout.
